About 83,000 compounds went through this panel and 20% of them were active in at least one assay; those are over-represented in the sample as a whole.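 The endpoint reported here, percent growth, reads 100 for growth as untreated, 0 for no net growth and -100 for all cells dead.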 Activity calls are given as the source filed them. How the source made its calls: active means growth percent below 10; inactive means the rest.
Tests used:
Assay in all cases: NCI-60 one-dose screen, 48 h (100 = growth as untreated, 0 = no growth, -100 = all killed)
Conditions in all cases: 10 µM unless noted
[1] = test system: SK-MEL-2 melanoma
[2] = test system: EKVX NSCLC
[3] = test system: SN12C renal
[4] = test system: UO-31 renal
[5] = test system: TK-10 renal
[6] = test system: ACHN renal
[7] = test system: A498 renal
[8] = test system: CCRF-CEM leukemia
[9] = test system: MOLT-4 leukemia

Measured: growth

COc1ccc(/C=C/C(=O)/C=C(/C=C/c2ccc(OC)c(OC)c2OC)OB(F)F)c(OC)c1OC
active: [6] -16.4% | [8] -2.62% | [9] 3.43%
inactive: [1] 76% | [2] 65.8% | [3] 20.6% | [4] 16.8% | [5] 35.6% | [7] 95.1%

O=C(C[n+]1ccccc1Cl)c1ccc2c(c1)CCCC2
inactive: [1] 103% | [2] 78.9% | [3] 101% | [4] 93.6% | [5] 92.8% | [6] 105% | [7] 91.3% | [8] 90.6% | [9] 73.6%

CN1CCN(Cn2nc(-c3cc(Cl)cc(Cl)c3Cl)n(/N=C/c3ccc(Cl)cc3)c2=S)CC1
inactive: [1] 97.6% | [2] 118% | [3] 96.4% | [4] 88% | [5] 94.6% | [6] 100% | [7] 97.8% | [8] 33.4% | [9] 59%

Clc1ccc2c(NCCNc3nc(Cl)nc4ccccc34)ccnc2c1
active: [1] -73.2% | [2] -9.06% | [3] -76.6% | [4] -95.6% | [5] -79.3% | [6] -97.7% | [8] -58.7% | [9] -52.4%
inactive: [7] 92.3%

O=C(c1cc(-c2ccc(Cl)cc2)nc2ccccc12)N1N=C(c2ccccc2)CC1c1cc(-c2ccccc2)nn1-c1ccccc1 (centres undefined)
inactive: [1] 86.4% | [2] 81.1% | [3] 85.5% | [4] 70.4% | [5] 131% | [6] 73% | [7] 92.5% | [8] 65.1% | [9] 68.7%

COc1cc(/C=C\c2cc(/C=C\c3ccc(O)c(OC)c3)n(C(=O)CNc3ccccc3OC)n2)ccc1O
inactive: [1] 61.2% | [2] 91.6% | [3] 75.4% | [4] 46.4% | [5] 113% | [6] 45.3% | [7] 105% | [8] 45.2% | [9] 58.6%

OCc1cnccc1NC12CC3CC(CC(C3)C1)C2
inactive: [1] 95.1% | [2] 103% | [3] 105% | [4] 90.1% | [5] 99.1% | [6] 101% | [7] 94.7% | [8] 95.9% | [9] 88.8%

C/C(=N\N=C1/SCC(=O)N1c1ccccc1)c1ccco1
inactive: [1] 91.6% | [2] 105% | [3] 131% | [4] 84.9% | [5] 96.9% | [6] 106% | [7] 89.2% | [9] 112%
active: [8] -63.9%

C=C1C(=O)O[C@H]2[C@H]1CC/C(COC(=O)c1cc(OC)c(OC)c(OC)c1)=C\CC[C@@]1(C)O[C@@H]21
active: [1] -39.4% | [2] -70.6% | [3] -5.94% | [4] -99% | [5] -64.4% | [6] -87.7% | [8] -22% | [9] -14.8%
inactive: [7] 59.8%

COc1cc(/C=C/C(=O)c2c(C)[n+]([O-])c3ccccc3[n+]2[O-])ccc1O
inactive: [1] 83.8% | [2] 84.5% | [3] 101% | [4] 80.4% | [5] 55.9% | [6] 95.4% | [7] 101% | [8] 124% | [9] 126%

COc1cccc(/C=N/C(=S)NC2(C)C3CCC(C3)C2(C)C)c1O (centres undefined)
inactive: [1] 82.1% | [2] 102% | [3] 100% | [4] 53% | [5] 85.9% | [6] 69.9% | [7] 73.2% | [8] 57.3% | [9] 63.8%

COc1ccc2c(c1)nnn1c3ncccc3c(N=O)c21
inactive: [2] 15% | [7] 31.9%
active: [1] -65.9% | [3] -80.4% | [4] -99.3% | [5] -15.1% | [6] -30.8% | [8] -22.8% | [9] -55.6%

CC1(C)Cc2c(Br)c(Br)c(Br)c(OCC(O)CN3CCN(c4ccccn4)CC3)c2O1 (centres undefined)
inactive: [1] 77.1% | [2] 95.3% | [3] 106% | [4] 47.7% | [5] 66% | [6] 85.8% | [7] 96.2% | [9] 52.9%
active: [8] -14.3%

O=C(Nc1ccc(F)cc1)Nc1ccc(Cl)c([N+](=O)[O-])c1
active: [1] 2.67% | [4] 8.43% | [6] 4.79% | [9] 5.48%
inactive: [2] 15.8% | [3] 15.8% | [5] 16.6% | [7] 25.7% | [8] 18.6%

Nc1nc(Cl)cc(NCCCCNc2cc(Cl)nc(N)n2)n1
inactive: [1] 87.6% | [2] 102% | [3] 126% | [4] 96.5% | [5] 111% | [6] 107% | [7] 174% | [8] 84.5% | [9] 94.8%

Clc1ccc2c(c1)nnn1c3ncccc3c(Br)c21
inactive: [1] 93% | [2] 29.2% | [3] 91.9% | [4] 58.9% | [5] 78.8% | [6] 78.4% | [7] 70.5% | [8] 86.4% | [9] 115%

FC(F)(F)c1cn(CCN2CCOCC2)c2ncnc(Cl)c12
active: [4] -85.5%
inactive: [1] 41.3% | [2] 92.6% | [3] 71.2% | [5] 113% | [6] 64.7% | [7] 105% | [8] 12.3% | [9] 40.4%

O=[N+]([O-])c1ccc(NS(=O)(=O)c2cc(Cl)ccc2Cl)c2ccccc12
inactive: [1] 18.7% | [2] 50.9% | [3] 45.8% | [4] 43% | [5] 75.8% | [6] 78.9% | [7] 23.9% | [8] 29.1% | [9] 46.8%

Cc1cn(-c2nc3c(c(NCc4ccccc4)n2)COCC3)c2cccc(C(N)=O)c12
inactive: [1] 38.1% [0.5 µM] | [2] 85.9% [0.5 µM] | [3] 30.8% [0.5 µM] | [4] 55% [0.5 µM] | [5] 83.2% [0.5 µM] | [6] 39.5% [0.5 µM] | [7] 85.1% [0.5 µM] | [8] 49.1% [0.5 µM] | [9] 60.6% [0.5 µM]

Cc1cn(C2CC(F)C(CO)O2)c(=O)[nH]c1=O (centres undefined)
inactive: [1] 115% | [2] 89.1% | [3] 94.8% | [4] 77.6% | [5] 91.9% | [6] 83.7% | [7] 112% | [8] 80.7% | [9] 57%

Nc1ccc(S(=O)(=O)Nc2cc(I)cc(I)c2)cc1
active: [8] -9.38% | [9] -69.4%
inactive: [1] 97.7% | [2] 124% | [3] 115% | [4] 99.7% | [5] 107% | [6] 120% | [7] 77.7%

CCNC(=O)Oc1ccc(/C(=C(/CC)Cc2ccccc2)c2ccc(OCCN3CCOCC3)cc2)cc1
inactive: [1] 66.2% | [2] 38.6% | [3] 67.7% | [4] 23% | [5] 76.2% | [6] 59.8% | [7] 76.9% | [8] 61.7% | [9] 10.1%

O=C(Nc1cccc([N+](=O)[O-])c1)c1ccc2ccccc2c1O
inactive: [1] 44.1% | [2] 51.9% | [3] 50.5% | [4] 49.8% | [5] 91.5% | [6] 77.6% | [7] 41.9% | [8] 39.2% | [9] 66.7%

COc1ccc2c(c1)nnc1c3cccnc3[nH]c21
active: [1] -13.2% | [3] -22.2% | [4] -74.1% | [6] -10.2% | [8] -0.9% | [9] -21.6%
inactive: [2] 34.2% | [5] 11.8% | [7] 40.3%

O=C(Nc1ccc(F)cc1)Nc1ccc(Br)c(C(F)(F)F)c1
active: [1] -11.1% | [2] 7.24% | [4] 7.01% | [6] 2.25% | [8] 6.73%
inactive: [3] 11.3% | [5] 10.4% | [9] 12.8%

CCC(N)(C(=O)O)c1ccc(F)cc1 (centres undefined)
inactive: [1] 98% | [2] 104% | [3] 102% | [4] 98.5% | [5] 95.5% | [6] 114% | [7] 117% | [8] 94.8% | [9] 90.1%

CN(C)c1ncc(C#Cc2c(F)cccc2F)c2ccccc12
inactive: [1] 81.5% | [2] 74.8% | [3] 78.8% | [4] 54.8% | [5] 112% | [6] 96.3% | [7] 100% | [8] 96.3% | [9] 80.8%

COc1ccccc1N1CCN(CCCOc2ccc(OCCCN3CCN(c4ccccc4OC)CC3)c(C(=O)c3cc(OC)c(OC)c(OC)c3)c2)CC1
inactive: [1] 97.2% | [2] 88.8% | [3] 110% | [4] 102% | [5] 123% | [6] 157% | [7] 122% | [9] 98.1%

C=C1C(=O)O[C@H]2[C@H]1CC/C(COC(=O)c1cccc3ccccc13)=C\CC[C@@]1(C)O[C@@H]21
active: [1] -65.6% | [2] -81.9% | [3] -55.3% | [4] -100% | [5] -73.1% | [6] -100% | [8] -19% | [9] -15.1%
inactive: [7] 82.2%
